Records with an inconclusive call do not appear. Calls of active or inactive are those of the source. The calls were made as follows: active = hit-call score of the fitted dose curve at least 0.9, where 1 is the maximum; inconclusive = response in the unintended direction; inactive = score below 0.9.
assay: ATG_M_32_EcoTox2: Attagene TRANS-FACTORIAL EcoTox-2 HepG2 Assay for M32 Transcription Factor (Internal Marker)
Protocol: ATG_EcoTox2 is a cell-based, multiplexed assay created by modifying the existing Attagene TRANS-FACTORIAL system to include a panel of nuclear receptors from some or all the following species: human (Homo sapiens), african clawed frog (Xenopus laevis), rainbow trout (Oncorhynchus mykiss), japanese medaka (Oryzias latipes), and zebrafish (Danio rerio). The ECOTOX2-FACTORIAL format uses HepG2, a human liver cell line, with measurements taken at 24 hours after chemical dosing in a 24-well plate. ATG_M_32_EcoTox2 is one of 29 assay components calculated in the ATG_EcoTox2 assay. It is designed to make measurements of mRNA induction, a form of inducible reporter, as detected with fluorescence intensity signals by Reverse transcription polymerase chain reaction (RT-PCR) and Capillary electrophoresis technology.The assay endpoint ATG_M_32_EcoTox2 was analyzed in the positive analysis fitting direction relative to DMSO as the negative control and baseline of activity. Using a type of inducible reporter, measures of mRNA for gain-of-signal activity can be used to understand the background control at the transcription factor-level as they relate to the gene. Furthermore, this assay endpoint can be referred to as a secondary readout, because this assay has produced multiple assay endpoints where this one serves a background control function. To generalize the intended target to other relatable targets, this assay endpoint is annotated to the background measurement intended target family, where the subfamily is internal marker.
Human liver HepG2 cells are transiently transfected with multiple reporter transcription units (MRTUs) in 6-well plates using FuGene 6 reagent (Roche; 3 ml FuGene/1 mg DNA). The MRTU constructs are regulated by a cis-regulating element (promoter). Each RTU expresses a GAL4-UAS that regulates the transcription of a nearby target reporter gene sequence. A major difference between the CIS and TRANS system is that in CIS activities of endogenous TFs are measured, whereas the TRANS assay evaluates changes in activities of exogenous, chimeric NR-Gal4 proteins. […] At the end of 24 hour incubation, total RNA was isolated using TriZol reagent (Invitrogen). The isolated RNA is then reverse-transcribed using oligo(dT) primer and Mo-MLV reverse transcriptase (Invitrogen) with DNAse I (Ambion) treatment for 30 min. The one-tenth of the produced cDNA was amplified by PCR using Taq DNA polymerase (Invitrogen) and two reporter sequence-specific primers. The PCR products were fluorescently labeled by primer extension with 6-arboxyfluorescein (6-FAM) 5'-labeled reporter sequence-specific primer (2 min at 95 C, 20 s at 68 C and 10 min at 72 C) and these products were digested with 5U of HpaI (New England Biolabs) for 2h at 37 C. The fragments were purified using Qiaquick PCR columns (Qiagen), analyzed on an ABI 3130xL genetic analyzer (Applied Biosystems) with peak positions identified by using a set of X-rhodamine (ROX)-labeled MapMarker1000 molecular weight standards (BioVentures). The raw capillary electrophoresis data was processed using Attagraph software (Attagene).

Which outcome does the source give for `CCCCOCN(C(=O)CCl)c1c(CC)cccc1CC` here?
The outcome was “inactive”.

Which outcome does the source give for `[Cl][Sn]([c]1ccccc1)([c]1ccccc1)[c]1ccccc1` here?
Its outcome is “inactive”.

With `O=S(=O)(O)C(F)(F)C(F)(F)C(F)(F)C(F)(F)C(F)(F)C(F)(F)F` as the molecule, how does the outcome read?
Its outcome is “inactive”.

For `O=P(Oc1ccccc1)(Oc1ccccc1)Oc1ccccc1`, which outcome is on record?
Its outcome is “inactive”.

Which outcome does the source give for `O=C(O)C(F)(F)C(F)(F)C(F)(F)C(F)(F)C(F)(F)C(F)(F)C(F)(F)F` here?
Its outcome is “inactive”.

Reference: PubChem BioAssay AID2284379 (EPA ToxCast)
